The results in this text go back to PubChem BioAssay (NCI).

This is part of a sample that, as a whole, favours compounds with a hit. Of some 83,000 tested, about 20% had one in any assay.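 Cell lines were cultured in 96-well plates, exposed to a single compound concentration, and assessed for percent growth 48 hours later.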 Values without a mark were called inactive. Active and inactive are the calls of the source. The calls were made as follows: active = growth percent below 10; inactive = the rest.

Holding throughout (test): NCI-60 one-dose screen, 48 h (100 = growth as untreated, 0 = no growth, -100 = all killed)
What all share (conditions): 10 µM

The subject of experiment [1] is HCT-15 colon.
Experiment [2] has as its system HT29 colon.
For experiment [3], the system named is SNB-75 CNS.
The subject of experiment [4] is SNB-19 CNS.
Experiment [5] has as its system U251 CNS.
Experiment [6] deals with PC-3 prostate.
Experiment [7] deals with SK-MEL-5 melanoma.
The test system of experiment [8] is UACC-62 melanoma.
Experiment [9] relates to LOX IMVI melanoma.
For experiment [10], the system named is SK-MEL-28 melanoma.
Experiment [11] deals with SK-MEL-2 melanoma.
Experiment [12] has as its system EKVX NSCLC.
The test system of experiment [13] is SN12C renal.
Experiment [14] concerns UO-31 renal.
In experiment [15] the test system is TK-10 renal.
The subject of experiment [16] is ACHN renal.
Experiment [17] has as its system CAKI-1 renal.
In experiment [18] the test system is A498 renal.
Experiment [19] deals with CCRF-CEM leukemia.
Experiment [20] relates to MOLT-4 leukemia.

In the case of `CN1CCN(c2ccc(Nc3nc(NCCCNC(=O)c4ccc(Cl)cc4)c4sccc4n3)cc2)CC1`, the growth in experiment [1] is 26.8%; in experiment [2], 35.4%; in [3], 99.5%; in [4], 104%; in experiment [5], 44.6%; in experiment [6], 61.6%. For the same molecule, the growth is 72.4% in experiment [7]; 86% in experiment [8]; 59.7% in [9]; 89.1% in [10]; 113% in experiment [11]; 88.3% in experiment [12]. Besides, the growth in [13] was 74.5%; in experiment [14] it was 67.3%; in [15], 115%; in experiment [16], 73.1%; in experiment [17], 79.9%; in experiment [18], 136%. The growth in experiment [19] was 34.8%.
As for `C/C(=N\NC(N)=S)c1ccc(Nc2nc(SC(C)C)nc(-c3ccccc3)c2C#N)cc1`, the growth in [1] was 77.1%; in experiment [2], 57.9%; in [3], 104%; in [4], 63.5%; in experiment [5] it was 32%; in [6], 59.2%. Also, the growth in [7] is 75.5%; in experiment [8], 48.1%; in experiment [9], 29.8%; in [10], 80.9%; in experiment [11] it was 89.3%; in experiment [12] it was 75.9%. Moreover, the growth in experiment [13] was 63.5%; in experiment [14], 77.5%; in [15] it was 98.1%; in experiment [16] it was 58.3%; in [17], 74.6%; in experiment [18] it was 123%. For the same molecule, the growth is 76.3% in experiment [19] and 77.5% in experiment [20].
In the case of `O=C(Nc1ccccc1)Nc1nc2ccccc2s1`, the growth in [1] is 66.7%; in experiment [2] it was 89.4%; in [3], 109%; in [4], 89.7%; in experiment [5], 95.9%; in [6], 67.3%. For the same molecule, the growth in experiment [7] was 61.1%; in experiment [8], 48.3%; in experiment [9], 83.2%; in experiment [10] it was 41.4%; in experiment [11], 92.9%; in [12], 64.1%. Moreover, the growth in [13] is 88.9%; in [14] it was 57.5%; in experiment [15], 95.4%; in experiment [16] it was 82.2%; in [17], 76.7%; in experiment [18], 129%. In addition, the growth in experiment [19] was 67.5%.
As to `O=C(Nc1nc2ccccc2s1)c1ccc(Br)cc1`, the growth is 85.8% in [1]; 87.3% in experiment [2]; 107% in experiment [3]; 98.8% in experiment [4]; 107% in [5]; 82.1% in [6]. Also, the growth in [7] is 70.5%; in experiment [8], 73.3%; in [9], 82.9%; in experiment [10], 90.7%; in [11], 96.1%; in experiment [12], 63.5%. The growth in experiment [13] was 89.9%; in [14], 76.1%; in [15] it was 104%; in experiment [16], 94.8%; in [17], 91.1%; in [18] it was 115%. The growth in [19] is 85.6%; in [20] it was 74.3%.
Take `Cc1ccc(/C=C(\C#N)n2nnc3c(F)cccc32)cc1`: the growth in experiment [1] was 12.2%; in experiment [2] it was 2.75% (active); in experiment [3], 17.9%; in experiment [4], 23.6%; in [5] it was -26.1% (active); in experiment [6] it was 24.7%. Moreover, the growth was -23.5% (active) in experiment [7]; 36.8% in experiment [8]; -9.47% (active) in experiment [9]; 28.8% in experiment [10]; 16.5% in experiment [11]; 28.8% in [12]. For the same molecule, the growth in experiment [13] is 4.19% (active); in experiment [14] it was 15.2%; in experiment [15] it was 0.416% (active); in [16], 19.7%; in experiment [17], 21.8%; in experiment [18], 71.8%. In experiment [19], the growth was 10.1%.
Regarding `CC(=C(c1ccc(OCCCN(C)C)cc1)c1ccc(OCCCN(C)C)cc1)c1ccccc1`, the growth is -92.1% (active) in experiment [1]; -78.4% (active) in experiment [2]; -77.5% (active) in experiment [3]; -98.1% (active) in experiment [4]; -86.1% (active) in [5]; -74.2% (active) in experiment [6]. Further, the growth is -100% (active) in experiment [7]; -99.3% (active) in experiment [8]; -100% (active) in experiment [9]; -99.3% (active) in experiment [10]; -86.5% (active) in [11]; -96.1% (active) in [12]. Further, the growth in experiment [13] was -96.8% (active); in experiment [14] it was -99.9% (active); in [15], -92% (active); in experiment [16] it was -99.2% (active); in [17], -100% (active); in [18], -86.4% (active). The growth in experiment [19] is -65.9% (active).
With `Cc1ccc(-c2nc3ccc(C(=O)N=Nc4c(O)[nH]c5ccc(Br)cc45)cc3[nH]2)cc1`, the growth in [1] is 96.6%; in experiment [2] it was 47.9%; in experiment [3] it was 107%; in [4] it was 46.1%; in experiment [5] it was -76% (active); in experiment [6], 62.6%. Besides, the growth in experiment [7] is 84.1%; in experiment [8] it was 98%; in experiment [9], -27.8% (active); in [10] it was 99.3%; in experiment [11], 113%; in experiment [12], 94.9%. Moreover, the growth was 95.3% in experiment [13]; 80.3% in experiment [14]; 114% in experiment [15]; 101% in experiment [16]; 92.7% in [17]; 137% in experiment [18]. In addition, in [19], the growth is 34.7%.
On to `Cc1ccc(C(C)C)cc1NC(=O)c1ccccc1O`, for which the growth is 35% in [1]; 103% in [2]; 46.4% in [3]; 37.2% in [4]; 41% in experiment [5]; 33.4% in experiment [6]. Further, the growth is -45.5% (active) in experiment [7]; 9.83% (active) in experiment [8]; 40.1% in [9]; 31.1% in experiment [10]; 25.4% in experiment [11]; 49.7% in experiment [12]. The growth was 37.8% in experiment [13]; 16.6% in experiment [14]; 69.4% in experiment [15]; 44.7% in experiment [16]; 32.3% in [17]; 67.8% in experiment [18]. The growth in experiment [19] was 24.5%.
